# This is part of a sample that, as a whole, favours compounds with a hit. Of some 79,000 tested, about 15% had one in any assay. Active and inactive are the calls of the source. No stated cut-off is given here; in the data, active means growth inhibition above about 70%; inactive means the rest.
# Assay: NCI Yeast Anticancer Drug Screen. Data for the rad50 strain (AID 155);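 further: 0% = growth of vehicle-only cultures of the same strain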
# Details: S. cerevisiae rad50 strain growth inhibition; at 50.0 µM; active compounds read high
# Summary of the method: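 Genetically altered yeast (DNA repair pathway); compound treatment; growth inhibition vs vehicle ctrl.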
row,Compound,growth inhibition
1,Cn1c(N)c(C(=O)/C=C/c2ccccc2)c(=O)n(C)c1=O,11.4% (inactive)
2,CCc1c(CBr)c(=O)[nH]c2ccccc12,8.7% (inactive)
3,CN1CCCC1,2.05% (inactive)
4,COc1ccccc1N=Nc1c(O)n(-c2ccccc2C)c(=S)n(-c2ccccc2OC)c1=O,38.4% (inactive)
5,C=CCC12CC(O)C(O)CC1(OC)OC(c1cc(OC)c(OC)c(OC)c1)C2C (stereo not given),-1.1% (inactive)
6,Cc1ccccc1NC(=O)CS,17.6% (inactive)
7,COc1ccc(N=C2[Se]C(=NC(=O)c3ccccc3)N(c3ccc(OC)cc3)C2=Nc2ccc(OC)cc2)cc1,13.1% (inactive)
8,Cc1cccnc1NCc1ccccn1,3.1% (inactive)
9,Cc1csc2c1-n1cccc1C2=O,5.5% (inactive)
10,CCn1cc(C(=O)O)c(=O)c2ccc(-c3ccncc3)cc21,3.35% (inactive)
11,Cc1cccc(C(=O)O)c1N,9.7% (inactive)
12,C/C=C(\C)c1cc(O)c(C)c2c1Oc1cc(O)c(Cl)c(C)c1C(=O)O2,92.5% (active)
13,CCN(CC)c1cc2c(cc1Br)-c1ccccc1C2=O,4% (inactive)
14,CC1(C)CC(C)(C)CC(O)(C2(O)CC(C)(C)CC(C)(C)C2)C1,-0.95% (inactive)
15,Nc1nc(Br)nc2ncn(C3CC(O)C(CO)O3)c12 (stereo not given),20.1% (inactive)
16,C/C(=N\NC(N)=O)c1sc(-c2nc(C)c(/C(C)=N/NC(N)=O)s2)nc1C,32.8% (inactive)
17,O=C1c2ccccc2C(=O)N1Cl,8.7% (inactive)
18,NC(=O)C(NN=C1c2ccccc2-c2ccccc21)(c1ccccc1)c1ccccc1,41% (inactive)
19,O=C(Cc1ccccc1)c1c[nH]c2c(O)ccc(O)c12,-15.1% (inactive)
20,CCCCCC(CN(C)C)C(O)CCc1ccc(Cl)c(Cl)c1 (stereo not given),98.5% (active)

row,Compound,growth inhibition
1,Cc1cccc(C(C)C)c1NC(=O)/C(Cc1c([N+](=O)[O-])cccc1[N+](=O)[O-])=N/NC(=O)CC#N,-0.15% (inactive)
2,CC1c2c(cc(=O)n(C)c2O)C(=O)N1C (stereo not given),2.15% (inactive)
3,CN(C)c1ccc(/C=C/C=C(/C#N)c2ccccc2)cc1,14.8% (inactive)
4,Cc1nc(-c2nc(C)c(C(=O)NNC(=O)C[n+]3ccccc3)s2)sc1C(=O)NNC(=O)C[n+]1ccccc1,21.9% (inactive)
5,C/C(=N/NC(=S)N1CCCCCC1)c1ccccc1O,-63.5% (inactive)
6,CCCCCCC(=O)c1ccco1,2.4% (inactive)
7,NC1CCCCC1N.O=NN1CCCCCC1(P(=O)([O-])[O-])P(=O)([O-])[O-].[Na+].[Pt+2],-34.9% (inactive)
8,NNC(=O)C1C2C=CC(C2)C1C(=O)NN (stereo not given),7.6% (inactive)
9,CCOC(=O)C(=O)c1cn(C)c(=O)n(C)c1=O,12.1% (inactive)
10,CC(C)(C)OC(=O)NCCNC(=O)OCc1ccccc1,4.25% (inactive)
11,O=[N+]([O-])c1ccc(Oc2cccc3ccccc23)c([N+](=O)[O-])c1,4.75% (inactive)
12,CCOC(=O)C(=O)C(C(=O)OCC)C(C)C(=O)OCC (stereo not given),1.9% (inactive)
13,O=C1C2=C(CCCC2)Nc2cccc3ncn1c23,-25.9% (inactive)
14,CC(C)/C=N/N=C/C(C)C,-15.8% (inactive)
15,COC(=O)C1CC2(C(=O)OC)CC(C(=O)OC)(CC(C(=O)OC)C2=O)C1=O (stereo not given),9.55% (inactive)
16,Cc1nc2ccccc2c(=O)n1/N=C\c1ccc2c(c1)CCC2,-1.7% (inactive)
17,Nc1cccc(Nc2nc3ccccc3nc2NS(=O)(=O)c2ccccc2)c1,18.5% (inactive)
18,BrCCCOc1ccccc1Br,14.6% (inactive)
19,CNC(=O)Nc1ccc(C(=O)OCC(C)C)cc1,6.4% (inactive)
20,C=C(C)CNCC(=C)C,35.3% (inactive)

# Reference: PubChem BioAssay (NCI)
